# Pf apPOL block: Pf-apPOL inhibitors, biochemical, fluorescence. inhibition, % at 10 µM. Recombinant Pf-apPOL, molecular beacon fluorescence, 1.5 h. hit rate 0.25% among 210,000. AID 1794808, 2022. Plasmodium falciparum apicoplast DNA polymerase (apPOL)
# mHTT CaM bind: mutant huntingtin-calmodulin interaction inhibitors – biochemical, AlphaScreen, primary screen. AlphaScreen His-mHTT/GST-CaM binding, luminescence. P42858. hit rate 3.6% among 190,000. inhibition, % at 15 µM;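 further: 0% = both proteins with DMSO and 100% = one protein alone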
# * marks the source's active call; other numbers are inactive results; . = not tested or not shown. This is a sample that favours compounds with a hit; in the whole collection about 3.5% have one here. No stated cut-off is given here; in the data, active means inhibition above about 50%; inactive means the rest.
SMILES,Pf apPOL block,mHTT CaM bind
Cc1ccccc1NC(=O)c1noc2c1CCCC2,-6,2
Cc1cccc(C2=NN(c3ccccc3)[C@H](CO)[C@H]2c2ccccc2)c1,-3,87*
CSc1nnc2c(n1)OC(c1cccs1)Nc1ccccc1-2 (stereo not drawn),-2,6
CCc1ccc(N(CC(=O)N2CCCC2)S(=O)(=O)c2ccccc2)cc1,5,-2
O=C1NC(=Nc2ccccc2Cl)S/C1=C/c1cc2c(cc1Br)OCO2,0,55*
O=C1OCCN1C(=O)[C@H]1[C@H](c2ccc(F)cc2)C(c2cccc(Cl)c2)=NN1c1ccccc1,1,19
O=c1c(-c2ccccc2)coc2c3c(ccc12)OCN(C1CCS(=O)(=O)C1)C3 (stereo not drawn),-5,-1
O=[N+]([O-])c1cc(NC2OCC(O)C(O)C2O)ccc1S(=O)(=O)O (stereo not drawn),62*,-5
N#CC1=C(N)OC2=C(C(=O)CC(c3ccccc3)C2)C1c1c[nH]c2ccccc12 (stereo not drawn),3,58*
C#CCOCC1CCN(C(=O)CCCc2ccccc2)CC1,-77,31
COc1ccc(-c2csc(=Nc3ccc(Cl)cc3)n2CCCO)cc1F,0,76*
CCOc1ccc(/C=C(\C#N)c2nc3ccccc3[nH]2)cc1OC,2,3
O=C1CCCC2=C1C(c1ccncc1)n1nc(-c3cccc(Cl)c3)nc1N2 (stereo not drawn),-3,55*
O=C(NCc1n[nH]c(=O)c2ccccc12)c1ccc(-n2cccc2)cc1,2,3
COCOCCn1cc(CN2CCS(=O)(=O)N(Cc3ccc(-c4ccc(Cl)nc4)cc3)C(CC(C)C)C2=O)nn1 (stereo not drawn),-27,26
CCCCN(C)Cc1c(O)ccc2c1OC(=Cc1cccs1)C2=O,-10,2
O=C(O)C1Nc2c(O)cc(Cl)c([N+](=O)[O-])c2C2C=CCC12 (stereo not drawn),-5,90*
CCC(C(=O)Nc1ccccn1)c1ccccc1 (stereo not drawn),2,-4
Cc1ccc(C(C2=C(O)CC(C)(C)CC2=O)C2C(=O)CC(C)(C)CC2=O)cc1 (stereo not drawn),-10,5
CCc1ccc2oc(-c3cc(NC(=O)c4ccc(F)cc4)ccc3O)nc2c1,-4,0
Cc1ccc(C2=NC3(CCN(C)CC3)NC(c3ccccc3O)C2)cc1 (stereo not drawn),-1,13
COc1ccccc1/C=C1\C(=O)Nc2ccc(F)cc21,2,30
COc1ccc(C2=C/C(=C\c3cccs3)C(=O)O2)cc1,-12,7
Cc1ccc(C(=O)O)c(C(=O)Nc2cccnc2)c1,-6,-8
NCc1cccc(Oc2ccccc2)c1,-13,-5
SMILES,Pf apPOL block,mHTT CaM bind
COc1ccc(C(NC=O)c2ccc(OC)c(OC)c2)cc1 (stereo not drawn),-3,-6
O=C(O)CCN1C(=O)C(=Cc2ccc([N+](=O)[O-])o2)SC1=S,50*,44
C=CCn1c(SCC(=O)Nc2ccc(F)cc2)nnc1-c1cccc(OC)c1,-11,-2
CNC(=O)C12CC3(C)CC(C)(CC(C)(C3)C1)C2,4,-4
COc1cc([N+](=O)[O-])ccc1-c1ccc(/C=C2/C(=O)N(c3cccc(Cl)c3)N=C2C)o1,-7,0
Cn1c(NC(=O)c2ccc(F)cc2)nc2ccccc21,-7,34
COCCCNC(=O)NC1CCN(c2nc3ccccc3n(C)c2=O)CC1,-3,4
CC1(C)CCc2cc(-c3ccnc(SCC(=O)c4ccc(Cl)cc4)n3)ccc2O1,-5,.
N#Cc1ccc(CN2CCCC(c3nc(-c4cccnc4)n[nH]3)C2)cc1 (stereo not drawn),6,-12
NNc1nc(Nc2ccccc2)nc(N2CCCC2)n1,-6,81*
O=C1C(=Cc2ccc(Br)cc2)Oc2c1ccc1c2CN(Cc2cccnc2)CO1,-31,83*
O=[N+]([O-])C(=C1SCCS1)C(=C(Cl)Cl)N1CCOCC1,-6,19
O=C(Cc1csc(NC(=O)c2cnccn2)n1)NCc1ccco1,4,38
COc1ccc(-c2coc3c(C)c4oc(=O)c5c(c4cc23)CCC5)cc1,-4,2
COc1ccc(Cl)cc1C(=O)N1CCc2c(nc3cc(-c4ccccc4)[nH]n3c2=O)C1,-6,41
Oc1ccccc1C1=NNC(c2ccc(Br)cc2)C1 (stereo not drawn),-3,57*
NNc1nc(Nc2ccccc2)nc(N2CCOCC2)n1,-1,98*
Cc1ccc(N=C2C(=O)N(CN3CCOCC3)c3ccccc32)cc1C,7,58*
CC(C)(C)n1nc2c(c1NC(=O)c1ccco1)CSC2,39,71*

# Screening results: PubChem, University of Kansas High Throughput Screening Laboratory
